Records with an inconclusive call do not appear. Active and inactive are the calls of the source. Rule for the calls, unless noted: active = hit-call score of the fitted dose curve at least 0.9, where 1 is the maximum; inconclusive = response in the unintended direction; inactive = score below 0.9.

A short description of the first assay: STM_H9_CystineISnorm_perc: Stemina devTOX quickPredict H9 human embryonic stem cell (hESC)-based Assay for Cystine (CYSS) Metabolite Biomarker, Normalized (AID 2283713; active = hit-call score of the fitted dose curve at least 0.9, where 1 is the maximum; inactive = score below 0.9). In outline:
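Undifferentiated H9 hESCs exposed 72 h, compound and media replaced every 24 h; final 24-h media analysed by UPLC-HRMS. Cystine normalized to C13 spike-in standard and median 0.1% DMSO control.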
For the compound `CCCCCCCCCC[N+](C)(C)[O-]`, the AC50 (in general, the concentration giving half of the maximal activity seen) is 25 µM (active).

As to `CCc1cc(C2=C(C(=O)O)N(c3ccccc3C(F)(F)F)S(=O)(=O)c3ccccc32)cc2c1OCO2`, the outcome was inactive.

With `CCN(CC)CCOc1ccc(C(=C(Cl)c2ccccc2)c2ccccc2)cc1`, the AC50 was 1.17 µM (active).

For `CC(COCC(C)OC(=O)c1ccccc1)OC(=O)c1ccccc1` (configuration not stated), the outcome was inactive.

In the case of `CCC(C)N(C)C(=O)c1cc2ccccc2c(-c2ccccc2Cl)n1` (configuration not stated), the outcome was inactive.

As for `Nc1nc(Cl)nc2c1ncn2[C@H]1C[C@H](O)[C@@H](CO)O1`, the AC50 is 0.348 µM (active).

As for `O=C(Oc1ccccc1)c1cccc(C(=O)Oc2ccccc2)c1`, the result was inactive.

Consider `CCCC[C@H]1CN(CC2CCOCC2)C(=O)OC12CCN(C1(C)CCN(C(=O)c3c(C)ncnc3C)CC1)CC2`, for which the result was inactive.

Consider `NC(=Nc1ccccc1)Nc1ccccc1`, for which the result was inactive.

As for `O=C(O)c1cccnc1`, the outcome was inactive.

For the compound `CCCCC(CC)COP(=O)(OCC(CC)CCCC)OCC(CC)CCCC` (configuration not stated), the outcome was inactive.

In the case of `O=C1NC(=O)C(c2ccccc2)(c2ccccc2)N1`, the outcome was inactive.

With `Nc1nc(=S)c2[nH]cnc2[nH]1`, the AC50 is 2.13 µM (active).

Consider `O=Cc1ccccc1C=O`, for which the outcome was inactive.

Consider `CC(=O)CC(c1ccccc1)c1c(O)c2ccccc2oc1=O` (configuration not stated), for which the result was inactive.

Consider `CC(=O)[C@@]1(O)CC[C@H]2[C@@H]3CCC4=CC(=O)CC[C@]4(C)[C@H]3CC[C@@]21C`, for which the AC50 was 80 µM (active).

For the compound `CC(C)OC(=O)C(C)(C)Oc1ccc(C(=O)c2ccc(Cl)cc2)cc1`, the result was inactive.

Regarding `N[C@@H](Cc1c[nH]c2ccccc12)C(=O)O`, the result was inactive.

In the case of `CC(=O)S[C@H](C(=O)N[C@H]1Cc2ccccc2[C@H]2CCC[C@@H](C(=O)O)N2C1=O)C(C)C`, the result was inactive.

`O=C(O)CN(CC(=O)O)CC(=O)O`: the AC50 was 14.8 µM (active).

Consider `CCc1nc(N)nc(N)c1-c1ccc(Cl)cc1`, for which the AC50 is 30.6 µM (active).

For `Cc1cn([C@H]2C=C[C@@H](CO)O2)c(=O)[nH]c1=O`, the result was inactive.

In the case of `Cc1cc(Cc2ccc(N)c(C)c2)ccc1N`, the result was inactive.

For `Cc1ccc(-c2cc(C(F)(F)F)nn2-c2ccc(S(N)(=O)=O)cc2)cc1`, the result was inactive.

On to `Cc1ccc(C(C)(C)C)c(O)c1`, for which the outcome was inactive.

Take `O=NO`: the result was inactive.

As to `CCCCCCCCCCCCCCCCO`, the result was inactive.

As for `O=C1OC(c2ccc(O)cc2)(c2ccc(O)cc2)c2ccccc21`, the result was inactive.

On to `CN(C)CCCN1c2ccccc2Sc2ccc(Cl)cc21`, for which the concentration at half-maximal activity (AC50) was 0.751 µM (active).

Another assay can be described thus: STM_H9_OrnCyssISnorm_ratio: Stemina devTOX quickPredict H9 human embryonic stem cell (hESC)-based Assay for Ornithine (ORN):Cystine (CYSS) Ratio (AID 2283714). In short, it runs like this: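 Steps: H9 hESCs in pluripotent state dosed 72h, medium plus compound renewed every 24h; conditioned medium from the final 24h deproteinized in 40% acetonitrile; ORN and CYSS quantified by UPLC-HRMS with C13 spike-ins; ratio relative to vehicle.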
For `CCCCCCCCCC[N+](C)(C)[O-]`, the AC50 is 22.1 µM (active).

Regarding `CCc1cc(C2=C(C(=O)O)N(c3ccccc3C(F)(F)F)S(=O)(=O)c3ccccc32)cc2c1OCO2`, the result was inactive.

With `CCN(CC)CCOc1ccc(C(=C(Cl)c2ccccc2)c2ccccc2)cc1`, the AC50 is 2.53 µM (active).

For the compound `Nc1nc(Cl)nc2c1ncn2[C@H]1C[C@H](O)[C@@H](CO)O1`, the AC50 is 0.621 µM (active).

With `CCCC[C@H]1CN(CC2CCOCC2)C(=O)OC12CCN(C1(C)CCN(C(=O)c3c(C)ncnc3C)CC1)CC2`, the result was inactive.

For `O=C(O)c1cccnc1`, the result was inactive.

Take `CCCCC(CC)COP(=O)(OCC(CC)CCCC)OCC(CC)CCCC` (configuration not stated): the outcome was inactive.

For `O=C1NC(=O)C(c2ccccc2)(c2ccccc2)N1`, the outcome was inactive.

Take `Nc1nc(=S)c2[nH]cnc2[nH]1`: the AC50 is 2.97 µM (active).

As for `CC(=O)[C@@]1(O)CC[C@H]2[C@@H]3CCC4=CC(=O)CC[C@]4(C)[C@H]3CC[C@@]21C`, the AC50 is 73.4 µM (active).

Take `O=C(O)CN(CC(=O)O)CC(=O)O`: the AC50 is 13 µM (active).

Turning to `CCc1nc(N)nc(N)c1-c1ccc(Cl)cc1`, the AC50 was 31.1 µM (active).

With `Cc1cn([C@H]2C=C[C@@H](CO)O2)c(=O)[nH]c1=O`, the result was inactive.

In the case of `Cc1cc(Cc2ccc(N)c(C)c2)ccc1N`, the result was inactive.

Take `Cc1ccc(C(C)(C)C)c(O)c1`: the AC50 is 15 µM (active).

As to `O=C1OC(c2ccc(O)cc2)(c2ccc(O)cc2)c2ccccc21`, the outcome was inactive.

For the compound `CN(C)CCCN1c2ccccc2Sc2ccc(Cl)cc21`, the AC50 is 0.897 µM (active).

A short description of the next assay: CEETOX_H295R_MTT_cell_viability: Viability Assessment in the CeeTox HT-H295R MTT Assay (AID 2283718; active = hit-call score of the fitted dose curve at least 0.9, where 1 is the maximum; inactive = score below 0.9;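 for AC50: curve fitted both ways so AC50 may mark viability loss or gain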). In outline: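 MTT reduction (0.5 mg/ml, 4 h at 37 C; absorbance at 570 and 650 nm) gave viability as background-corrected percent change versus controls. H295R cells had 48 h forskolin (10 uM) prestimulation, then 48 h chemical exposure at 0.1% DMSO.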
As to `CCCCCCCCCC[N+](C)(C)[O-]`, the compound was called inactive.

For the compound `CCN(CC)CCOc1ccc(C(=C(Cl)c2ccccc2)c2ccccc2)cc1`, the outcome was inactive.

Consider `CC(COCC(C)OC(=O)c1ccccc1)OC(=O)c1ccccc1` (configuration not stated), for which the outcome was inactive.

Turning to `CCC(C)N(C)C(=O)c1cc2ccccc2c(-c2ccccc2Cl)n1` (configuration not stated), the result was inactive.

For the compound `Nc1nc(Cl)nc2c1ncn2[C@H]1C[C@H](O)[C@@H](CO)O1`, the AC50 was 0.109 µM (active).

With `O=C(Oc1ccccc1)c1cccc(C(=O)Oc2ccccc2)c1`, the compound was classed as inactive.

`NC(=Nc1ccccc1)Nc1ccccc1`: the compound was called inactive.

`Nc1nc(=S)c2[nH]cnc2[nH]1`: the AC50 is 2.52 µM (active).

As to `CC(=O)[C@@]1(O)CC[C@H]2[C@@H]3CCC4=CC(=O)CC[C@]4(C)[C@H]3CC[C@@]21C`, the result was inactive.

For `O=C(O)CN(CC(=O)O)CC(=O)O`, the compound was called inactive.

For `Cc1cc(Cc2ccc(N)c(C)c2)ccc1N`, the outcome was inactive.

With `O=C1OC(c2ccc(O)cc2)(c2ccc(O)cc2)c2ccccc21`, the call was inactive.

The next assay is described as follows: Tanguay_ZF_120hpf_ActivityScore_legacy: (Legacy) Oregon State University Tanguay Lab 120 Hour Post-fertilization zebrafish Assay Score for Activity (AID 2283742).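 For AC50: dechorionated Tropical 5D wild-type zebrafish embryos held singly per well; static exposure from 6 hpf until 120 hpf at 28 °C.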 In outline:
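Embryos are staged, enzymatically dechorionated at 4 hpf, placed individually at 6 hpf, then held in test chemical (0.64% DMSO) at 28C until 120 hpf. Mortality and malformations are scored by brightfield, with non-mortality endpoints skipped for dead embryos.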
For the compound `CCCCCCCCCC[N+](C)(C)[O-]`, the outcome was inactive.

As to `CCc1cc(C2=C(C(=O)O)N(c3ccccc3C(F)(F)F)S(=O)(=O)c3ccccc32)cc2c1OCO2`, the call was inactive.

Consider `CCN(CC)CCOc1ccc(C(=C(Cl)c2ccccc2)c2ccccc2)cc1`, for which the AC50 was 37.8 µM (active).

Take `CC(COCC(C)OC(=O)c1ccccc1)OC(=O)c1ccccc1` (configuration not stated): the compound was classed as inactive.

In the case of `CCC(C)N(C)C(=O)c1cc2ccccc2c(-c2ccccc2Cl)n1` (configuration not stated), the call was inactive.

Take `Nc1nc(Cl)nc2c1ncn2[C@H]1C[C@H](O)[C@@H](CO)O1`: the outcome was inactive.

In the case of `O=C(Oc1ccccc1)c1cccc(C(=O)Oc2ccccc2)c1`, the result was inactive.

`CCCC[C@H]1CN(CC2CCOCC2)C(=O)OC12CCN(C1(C)CCN(C(=O)c3c(C)ncnc3C)CC1)CC2`: the call was inactive.

Consider `NC(=Nc1ccccc1)Nc1ccccc1`, for which the AC50 is 0.00546 µM (active).

For the compound `O=C(O)c1cccnc1`, the outcome was inactive.

For `CCCCC(CC)COP(=O)(OCC(CC)CCCC)OCC(CC)CCCC` (configuration not stated), the outcome was inactive.

As to `O=C1NC(=O)C(c2ccccc2)(c2ccccc2)N1`, the compound was classed as inactive.

As for `Nc1nc(=S)c2[nH]cnc2[nH]1`, the outcome was inactive.

As to `O=Cc1ccccc1C=O`, the AC50 is 3.08 µM (active).

`CC(=O)CC(c1ccccc1)c1c(O)c2ccccc2oc1=O` (configuration not stated): the compound was classed as inactive.

Take `CC(=O)[C@@]1(O)CC[C@H]2[C@@H]3CCC4=CC(=O)CC[C@]4(C)[C@H]3CC[C@@]21C`: the call was inactive.

On to `CC(C)OC(=O)C(C)(C)Oc1ccc(C(=O)c2ccc(Cl)cc2)cc1`, for which the compound was classed as inactive.

Regarding `N[C@@H](Cc1c[nH]c2ccccc12)C(=O)O`, the result was inactive.

As to `CC(=O)S[C@H](C(=O)N[C@H]1Cc2ccccc2[C@H]2CCC[C@@H](C(=O)O)N2C1=O)C(C)C`, the result was inactive.

Take `O=C(O)CN(CC(=O)O)CC(=O)O`: the compound was classed as inactive.

With `CCc1nc(N)nc(N)c1-c1ccc(Cl)cc1`, the result was inactive.

Turning to `Cc1cn([C@H]2C=C[C@@H](CO)O2)c(=O)[nH]c1=O`, the outcome was inactive.

Turning to `Cc1cc(Cc2ccc(N)c(C)c2)ccc1N`, the compound was classed as inactive.

For `Cc1ccc(-c2cc(C(F)(F)F)nn2-c2ccc(S(N)(=O)=O)cc2)cc1`, the outcome was inactive.

As for `Cc1ccc(C(C)(C)C)c(O)c1`, the compound was called inactive.

In the case of `O=NO`, the result was inactive.

For `CCCCCCCCCCCCCCCCO`, the outcome was inactive.

Regarding `O=C1OC(c2ccc(O)cc2)(c2ccc(O)cc2)c2ccccc21`, the outcome was inactive.

Turning to `CN(C)CCCN1c2ccccc2Sc2ccc(Cl)cc21`, the AC50 is 33.7 µM (active).

The record behind these values is PubChem BioAssay (EPA / NIEHS).
